# According to PubChem BioAssay AID1794835 (Parasite Biology Lab, Institute for Biomedicine and …, 2023):
# Among all 2,500 compounds or so, about 45 (2%) were called active. This is one part of a sample in which actives are shown more often than they occur. Cut-off read from the data, not from the text of the source: active = inhibition mostly above about 45% (no sharp cut-off); inactive = mostly below about 37%.
# Assay: anti-Giardia activity of synthetic compounds – Compounds Australia Scaffold Library subset, 24/48 h, primary screen (AID 1794835);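 for inhibition: 0% = parasite counts in DMSO vehicle wells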
# Details: Giardia lamblia BRIS/91/HEPU/1279 trophozoite counts, imaging, at 10 µM
# [1] = measured here: growth inhibition at 24 h, stronger effect = higher value
compound,measurement,setting,value
CC(=O)Nc1ccc([N+](=O)[O-])c2nonc12,inhibition,stronger effect = higher value,63.4% (active)
same,inhibition,[1],45%
CCc1ccc(NC(=O)[C@@H]2c3cc(OC)c(OC)cc3C(=O)N3CCCC[C@@H]23)cc1,inhibition,stronger effect = higher value,28.1% (inactive)
Cc1nn(C)c(C)c1CC(=O)N1CCC(N2CCCC2)C1 (stereo unspecified),inhibition,,inactive
CSc1ccc(C2NCc3ccccc3-n3cccc32)cc1 (stereo unspecified),inhibition,stronger effect = higher value,3.9% (inactive)
same,inhibition,[1],18.8%
COc1ccc(C2c3cccn3-c3ccccc3CN2C(=O)CCC(=O)NC2CCCCC2)cc1 (stereo unspecified),inhibition,,inactive
O=[N+]([O-])c1ccc(N2CCC(c3ncc[nH]3)CC2)c2ccncc12,inhibition,stronger effect = higher value,88.1% (active)
same,inhibition,[1],64.1%
Cc1cccc(NC(=O)CN2CC(c3ccccc3)CC2=O)c1 (stereo unspecified),inhibition,stronger effect = higher value,10.4% (inactive)
same,inhibition,[1],2.3%
CC(=O)N1N=C2C3CCN(CC3)[C@@H]2[C@@H]1c1cccc2ccccc12,outcome,,inactive
same,inhibition,[1],4.2%
Cc1ccc2c(C3CCNCC3)c[nH]c2c1,inhibition,,inactive
Cc1cccc(OCC(=O)N2CCN(Cc3nnsc3Cl)CC2)c1C,inhibition,stronger effect = higher value,35.2% (inactive)
same,inhibition,[1],20.5%
